This is a sample that favours compounds with a hit; in the whole collection about 2.3% have one here.
MEKK3 PB1 HTS – modulators of MEKK3-MEK5 PB1 binding, primary screen, biochemical, wildtype MEKK3, multiplex bead flow cytometry, Alexa488-MEK5 | Mitogen-activated protein kinase kinase kinase 3 (Homo sapiens), Q99759 | bead-based flow cytometry, Alexa488-MEK5 binding to MEKK3; actives lie on both sides; 0 = blocked by unlabeled MEK5, 100 = vehicle | binding response (% of control), % at 10 µM | 290,000 compounds, 1.4% hits | AID 1529, 2009;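 active means binding response more than 3 SD above or below the average of its plate-row segment, actives on both sides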;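 further: Alexa488 bead fluorescence after subtracting the streptavidin-only scavenger bead signal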
Target sequence (Q99759 whole entry, looked up): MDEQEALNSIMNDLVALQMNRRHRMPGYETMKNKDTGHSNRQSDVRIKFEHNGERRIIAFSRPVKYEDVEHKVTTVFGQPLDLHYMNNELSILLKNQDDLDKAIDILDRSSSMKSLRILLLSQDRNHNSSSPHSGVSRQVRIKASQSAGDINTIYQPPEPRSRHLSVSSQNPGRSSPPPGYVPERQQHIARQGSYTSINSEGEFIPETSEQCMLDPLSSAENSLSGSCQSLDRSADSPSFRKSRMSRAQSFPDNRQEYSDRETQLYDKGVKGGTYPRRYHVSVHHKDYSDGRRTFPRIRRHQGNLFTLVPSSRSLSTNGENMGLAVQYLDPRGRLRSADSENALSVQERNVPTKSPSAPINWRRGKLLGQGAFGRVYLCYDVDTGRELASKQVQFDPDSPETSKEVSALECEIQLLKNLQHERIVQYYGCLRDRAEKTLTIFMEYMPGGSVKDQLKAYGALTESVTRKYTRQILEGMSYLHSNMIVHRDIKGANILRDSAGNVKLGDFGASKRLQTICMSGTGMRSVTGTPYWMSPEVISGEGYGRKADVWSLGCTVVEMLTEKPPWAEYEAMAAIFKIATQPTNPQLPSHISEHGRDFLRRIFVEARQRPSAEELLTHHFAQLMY
MEKK2wt PB1 HTS – modulators of MEK5 binding to wildtype MEKK2, primary screen, biochemical, multiplex bead flow cytometry, Alexa488-MEK5 | Mitogen-activated protein kinase kinase kinase 2 (Homo sapiens), Q9Y2U5 | Alexa488-MEK5 binding to MEKK2 WT; actives lie on both sides | binding response (% of control), % at 10 µM | 290,000 compounds, 1.1% hits | AID 1531, 2009; in the data active means binding response below about 67% or above about 130%
UBC13 inh – UBC13 polyubiquitin chain formation inhibitors, primary screen, biochemical, TR-FRET, uHTS. Ubiquitin-conjugating enzyme E2 N (Homo sapiens), P61088. inhibition, % at 20 µM. 330,000 compounds, 0.47% hits; in the data active means inhibition above about 45%, passing the limit was not always enough
MEKK2mut PB1 HTS – MEK5 binding signal on mutant MEKK2 PB1, primary screen, biochemical, multiplex bead flow cytometry, Alexa488-MEK5; Alexa488-MEK5 binding to MEKK2 mutant; percent response, % at 10 µM; 290,000 compounds, 0.35% hits; AID 1530, 2009; in the data active means percent response above about 24%, passing the limit was not always enough
MEKK2wt confirm – modulators of MEK5 binding to wildtype MEKK2, confirmation, biochemical, single concentration, multiplex bead flow cytometry. AID 1892, 2009. Alexa488-MEK5 binding to MEKK2 WT; actives lie on both sides. binding response (% of control), % at 10 µM. 5,900 compounds, 2.4% hits. shares compounds with MEKK3 PB1 HTS; in the data active means binding response below about 16% or above about 210%; inactive means in between
MEKK2mut confirm – mutant MEKK2 PB1-MEK5 binding signal retest – biochemical, single concentration, multiplex bead flow cytometry, confirmation; Alexa488-MEK5 binding to MEKK2 mutant; AID 1893, 2009; 5,900 compounds, 2% hits; percent response, % at 10 µM; shares compounds with MEKK3 PB1 HTS; in the data active means percent response mostly above about 71%, no sharp cut-off; inactive means mostly below about 38%;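 further: higher means compound restores mutant binding toward wildtype level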
MEKK3-MEK5 inh – MEKK3 wild-type PB1 binding to MEK5, inhibitors, confirmation, biochemical, bead multiplex flow cytometry, single concentration, wildtype; shares compounds with MEKK3 PB1 HTS; Alexa488-MEK5 binding to MEKK3; stronger effect = lower value; binding response (% of control), % at 10 µM; 5,900 compounds, 1.8% hits; AID 1894, 2009;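 active means binding response below 72% of control, or above a set upper limit, though filed actives all read lower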;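 further: 100% = DMSO only wells and 0% = binding blocked by excess unlabeled MEK5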
Numbers without * were called inactive; x = not tested or not shown; [ ] = remark or other dose.

SMILES	MEKK3 PB1 HTS	MEKK2wt PB1 HTS	UBC13 inh	MEKK2mut PB1 HTS	MEKK2wt confirm	MEKK2mut confirm	MEKK3-MEK5 inh
CCOC(=O)c1ccc(NC(=O)C(=O)NCc2ccncc2)cc1	19.0*[inhibitor]	24.0*[inhibitor]	2.9	-15.0	111.0	12.0	104.0
Fc1ccc(N2CCN(Cc3nnc(-c4ccccc4)o3)CC2)cc1	135.0*	106.0	-13.4	0.0	102.0	-6.0	101.0
O=C(CN1C(=O)NC2(CCCCCC2)C1=O)c1ccccc1	105.0	103.0	-15.7	4.0	x	x	x
Cn1c(-c2ccc(C=O)s2)nc2c3ccccc3c3ccccc3c21	90.0	63.0*[inhibitor]	-5.1	-19.0	75.0	-12.0	94.0
CCOC(=O)c1nn(-c2ccc(C)c(C)c2)c(=O)c(C#N)c1C	102.0	97.0	1.1	1.0	x	x	x
NC(=O)c1nc(-c2cccs2)nc2c1[nH]c(=O)n2-c1ccc(F)cc1	89.0	85.0	-5.4	-13.0	x	x	x
COc1ccc(C2=Nn3c(nnc3C(F)(F)F)SC2)cc1	105.0	101.0	-1.3	5.0	x	x	x
COc1cccc2cc(C(N)=O)/c(=N/NC(=O)COc3ccc(Cl)cc3)oc12	143.0*	112.0	-7.1	1.0	103.0	-2.0	100.0
Cc1ccc(C)c(NC(=S)NNC(=O)c2csc(C)c2C)c1	2.0*[inhibitor]	2.0*[inhibitor]	-0.3	1.0	104.0	-2.0	105.0
O=C(CN1CCN(C(C(=O)Nc2ccc(F)cc2)c2ccccc2)CC1)NC1CC1 (configuration not stated)	x	x	4.1	x	x	x	x
CC(CN1CCCCC1)OC(=O)C(C)(c1ccccc1)c1ccccc1 (configuration not stated)	102.0	110.0	16.6	-2.0	x	x	x
CCCOc1ccc(NC(=O)CC2C(=O)N(CC)C(=S)N2CCCN2CCN(Cc3ccccc3)CC2)cc1 (configuration not stated)	103.0	155.0*	28.6	22.0	150.0	29.0	109.0
COc1cc(/C=C/C(=O)NCCn2c(C)cc3ccccc32)cc(OC)c1OC	115.0	98.0	23.3	11.0	x	x	x
Cc1ccc2oc(-c3cccc(N)c3)nc2c1	97.0	96.0	15.3	-4.0	x	x	x
COc1ccc(NC(=O)c2cccc(OC(F)F)c2)cc1Cl	101.0	104.0	-4.5	8.0	x	x	x
CCOc1cc(C(=S)N2CCCCC2)ccc1OCC(=O)NCc1ccccc1	75.0*[inhibitor]	87.0	2.9	-8.0	107.0	7.0	106.0
Cc1ccc(NC(=O)CN2C(=O)NC3(CCCC3)C2=O)c(Cl)c1	101.0	98.0	-7.6	-2.0	x	x	x
CCN1/C(=C\C(=S)Nc2ccccc2)Sc2ccccc21	89.0	82.0	9.5	-6.0	x	x	x
CCN(CC)CCCNC(=O)c1cc2c(Cl)nc3ccccc3c2s1	105.0	152.0*	15.8	54.0*	130.0	15.0	108.0
O=c1oc2c(CN3CCN(CCO)CC3)c(O)ccc2cc1-c1ccccn1	85.0	97.0	20.4	-4.0	x	x	x
CC1CCCC(NS(=O)(=O)c2ccc3c(c2)OCCO3)C1C (configuration not stated)	106.0	106.0	2.8	4.0	x	x	x
CC1(C)Cc2cccc(OCC(=O)Nc3cccnc3)c2O1	130.0*	122.0	1.7	9.0	98.0	-4.0	99.0
CN(c1ccc(F)cc1)S(=O)(=O)c1ccc(Cl)c(C(=O)NCc2ccco2)c1	x	x	8.0	x	x	x	x
COc1ccc(CNCCCSc2ncccn2)cc1OC	111.0	132.0	6.7	30.0*	123.0	14.0	102.0
O=C(CSc1nc2ccccc2[nH]1)Nc1nc(-c2ccc(Br)cc2)cs1	173.0*	116.0	-4.5	1.0	99.0	-8.0	103.0
SMILES	MEKK3 PB1 HTS	MEKK2wt PB1 HTS	UBC13 inh	MEKK2mut PB1 HTS	MEKK2wt confirm	MEKK2mut confirm	MEKK3-MEK5 inh
COc1ccc(CC(=O)OCC(=O)NCc2ccccc2Cl)cc1	151.0*	136.0	-3.3	5.0	107.0	4.0	105.0
O=C(CNC(=O)c1nn(Cc2ccccc2)c(=O)c2ccccc12)Nc1ccc(F)c(F)c1F	x	x	-22.1	x	x	x	x
CCN(C(=O)CSc1nnnn1-c1ccccc1)c1c(N)n(Cc2ccccc2)c(=O)[nH]c1=O	67.0*[inhibitor]	99.0	10.9	0.0	105.0	7.0	108.0
Cc1ccc2nc3n(c(=O)c2c1)-c1ccccc1C(=O)NC3Cc1ccc(O)cc1 (configuration not stated)	x	x	-3.5	x	x	x	x
CC1CCCCN1C(=O)CSc1nc2ccccc2[nH]1 (configuration not stated)	143.0*	126.0	-1.8	6.0	107.0	8.0	108.0
CCOC(=O)c1cn[nH]c1NC(=S)Nc1ccc(OC)cc1	50.0*[inhibitor]	62.0	-4.3	-21.0	106.0	-1.0	106.0
O=C1CCCCC/C1=N/Nc1ccc(OCc2ccccc2)cc1	102.0	97.0	-1.2	-2.0	x	x	x
CC1CCCC(C)N1C(=O)Cc1ccccc1 (configuration not stated)	71.0	76.0	3.9	-14.0	x	x	x
O=S(=O)(c1ccc(NC(=S)NCc2ccncc2)cc1)N1CCCCC1	88.0	95.0	11.8	-7.0	x	x	x
O=C(COc1ccccc1)NCC1(N2CCCCC2)CCCCC1	103.0	147.0*	-4.0	31.0	115.0	-2.0	101.0
COc1ccc2[nH]c(=O)c(CN(CC3CCCO3)C(=O)Nc3ccc(F)cc3)cc2c1 (configuration not stated)	108.0	105.0	x	2.0	x	x	x
CN(C(=O)CSc1nnc(-c2ccccc2)c(-c2ccccc2)n1)C1CCS(=O)(=O)C1 (configuration not stated)	137.0*	112.0	0.2	1.0	103.0	1.0	101.0

Screens as filed in PubChem.
